Reference: publication PMC7862700, “An all-to-all approach to the identification of sequence-specific readers for epigenetic DNA modifications on cytosine”

What was measured:
Experiment in all cases: DAPPL (digital affinity profiling via proximity ligation, sequencing); 10 mM Tris-HCl pH 7.5, 50 mM NaCl, 1 mM DTT, 4% glycerol, room temperature, 30 min; GST-TFs on glutathione beads, 16-mer random dsDNA library, 0.1% formaldehyde crosslink after washing; high values mean tight binding
Details in all cases: protein: recombinant; tags: N-terminal GST; dsDNA, one strand shown
[1] = molecular target: T1, ERF (Homo sapiens, UniProt P50548 1-548)
T1 sequence: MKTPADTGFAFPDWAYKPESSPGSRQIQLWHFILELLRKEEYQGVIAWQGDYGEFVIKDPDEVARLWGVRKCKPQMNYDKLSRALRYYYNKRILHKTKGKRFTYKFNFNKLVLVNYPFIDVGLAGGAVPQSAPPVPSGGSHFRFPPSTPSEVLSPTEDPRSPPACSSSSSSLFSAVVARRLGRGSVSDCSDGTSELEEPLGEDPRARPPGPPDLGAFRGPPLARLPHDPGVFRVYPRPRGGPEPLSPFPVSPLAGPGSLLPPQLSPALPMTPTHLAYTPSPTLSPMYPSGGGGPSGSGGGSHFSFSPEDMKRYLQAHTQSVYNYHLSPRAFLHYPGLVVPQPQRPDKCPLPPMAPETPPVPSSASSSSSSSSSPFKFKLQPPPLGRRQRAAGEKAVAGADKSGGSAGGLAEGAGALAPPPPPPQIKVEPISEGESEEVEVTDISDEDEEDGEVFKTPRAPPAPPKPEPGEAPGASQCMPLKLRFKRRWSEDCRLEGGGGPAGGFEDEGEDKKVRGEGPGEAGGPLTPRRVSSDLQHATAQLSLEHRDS
How it was run: (§1)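 In yeast, human transcription factors were expressed with a GST fusion, then pulled down on glutathione beads and given DNA barcodes. Pooled with a tag-only sample, they were exposed to 200 nmole of a 16-mer random double-stranded DNA library (Tris/NaCl/DTT/glycerol buffer, room temperature, 30 min), washed, crosslinked with 0.1% formaldehyde, proximity-ligated using BsaI/T4 ligase for 1 h at 37 °C, PCR-amplified and read on an Illumina NextSeq500. Each hexamer's frequency of reads for a factor, divided by the matching frequency for the tag-only sample, gives the binding signal.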

[2] = molecular target: T2, ETV3L (Homo sapiens, UniProt Q6ZN32 1-361)
T2 sequence: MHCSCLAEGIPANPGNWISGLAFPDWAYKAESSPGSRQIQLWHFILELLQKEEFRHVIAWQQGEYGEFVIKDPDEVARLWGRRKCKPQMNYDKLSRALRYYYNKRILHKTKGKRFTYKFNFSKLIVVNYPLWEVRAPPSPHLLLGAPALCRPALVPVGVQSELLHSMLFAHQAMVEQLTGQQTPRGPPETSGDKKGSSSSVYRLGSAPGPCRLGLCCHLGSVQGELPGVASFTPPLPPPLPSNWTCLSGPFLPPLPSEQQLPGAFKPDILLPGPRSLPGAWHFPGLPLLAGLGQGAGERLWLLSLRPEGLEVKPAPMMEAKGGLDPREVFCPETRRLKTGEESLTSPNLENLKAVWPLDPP
How it was run: as §1

[3] = molecular target: T3, ETS2 (Homo sapiens, UniProt P15036 1-469)
T3 sequence: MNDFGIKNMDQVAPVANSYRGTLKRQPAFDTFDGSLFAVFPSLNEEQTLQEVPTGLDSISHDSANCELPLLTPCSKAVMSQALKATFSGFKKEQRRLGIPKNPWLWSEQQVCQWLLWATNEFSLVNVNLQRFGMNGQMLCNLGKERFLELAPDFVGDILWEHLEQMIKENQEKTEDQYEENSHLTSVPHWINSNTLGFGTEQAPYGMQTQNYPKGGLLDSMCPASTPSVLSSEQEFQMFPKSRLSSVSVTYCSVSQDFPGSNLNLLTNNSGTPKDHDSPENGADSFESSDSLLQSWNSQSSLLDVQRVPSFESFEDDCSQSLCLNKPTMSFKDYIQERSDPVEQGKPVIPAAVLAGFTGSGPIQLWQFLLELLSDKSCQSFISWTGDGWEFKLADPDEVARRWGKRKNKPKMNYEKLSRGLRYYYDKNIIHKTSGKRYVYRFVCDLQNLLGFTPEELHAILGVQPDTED
How it was run: as §1

[4] = molecular target: T4, SPDEF (Homo sapiens, UniProt O95238 1-335)
T4 sequence: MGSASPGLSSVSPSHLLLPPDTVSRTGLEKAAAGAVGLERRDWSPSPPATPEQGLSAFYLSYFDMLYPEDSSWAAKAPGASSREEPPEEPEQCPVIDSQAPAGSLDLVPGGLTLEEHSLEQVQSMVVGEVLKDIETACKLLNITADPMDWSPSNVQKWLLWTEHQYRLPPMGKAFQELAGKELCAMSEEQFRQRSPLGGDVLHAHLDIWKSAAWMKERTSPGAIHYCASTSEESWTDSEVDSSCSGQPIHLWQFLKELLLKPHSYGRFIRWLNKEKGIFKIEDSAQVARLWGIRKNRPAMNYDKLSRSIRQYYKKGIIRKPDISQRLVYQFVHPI
How it was run: as §1

[5] = molecular target: T5, ETV7 (Homo sapiens, UniProt Q9Y603 1-341)
T5 sequence: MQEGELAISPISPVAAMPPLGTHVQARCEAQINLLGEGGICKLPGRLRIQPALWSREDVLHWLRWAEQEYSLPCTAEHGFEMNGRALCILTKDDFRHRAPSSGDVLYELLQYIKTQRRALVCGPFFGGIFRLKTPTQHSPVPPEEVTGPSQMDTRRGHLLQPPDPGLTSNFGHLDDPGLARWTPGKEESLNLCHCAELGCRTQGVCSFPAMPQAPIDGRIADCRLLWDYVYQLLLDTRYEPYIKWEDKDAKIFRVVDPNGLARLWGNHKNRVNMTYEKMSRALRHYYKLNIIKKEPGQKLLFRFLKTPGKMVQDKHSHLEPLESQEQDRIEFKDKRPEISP
How it was run: as §1

[6] = molecular target: T6, ELF5 (Homo sapiens, UniProt Q9UKW6-2 1-255)
T6 sequence: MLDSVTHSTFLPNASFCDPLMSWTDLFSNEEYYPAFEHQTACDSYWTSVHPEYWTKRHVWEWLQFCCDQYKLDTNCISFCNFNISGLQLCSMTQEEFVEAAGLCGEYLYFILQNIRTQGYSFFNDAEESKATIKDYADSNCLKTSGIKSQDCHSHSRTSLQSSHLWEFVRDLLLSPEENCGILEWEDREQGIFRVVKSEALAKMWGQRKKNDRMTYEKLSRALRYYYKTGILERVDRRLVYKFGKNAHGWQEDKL
How it was run: as §1

[7] = molecular target: T7, ETV3 (Homo sapiens, UniProt P41162-2 1-143)
T7 sequence: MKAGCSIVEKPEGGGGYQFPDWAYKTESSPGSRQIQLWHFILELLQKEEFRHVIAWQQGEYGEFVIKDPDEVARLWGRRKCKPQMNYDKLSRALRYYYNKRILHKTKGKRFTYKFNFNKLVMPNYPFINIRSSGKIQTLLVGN
How it was run: as §1

[8] = molecular target: ETV6 (Homo sapiens, UniProt P41212 1-452)
How it was run: as §1

Sequence of ETV6 (P41212 whole entry): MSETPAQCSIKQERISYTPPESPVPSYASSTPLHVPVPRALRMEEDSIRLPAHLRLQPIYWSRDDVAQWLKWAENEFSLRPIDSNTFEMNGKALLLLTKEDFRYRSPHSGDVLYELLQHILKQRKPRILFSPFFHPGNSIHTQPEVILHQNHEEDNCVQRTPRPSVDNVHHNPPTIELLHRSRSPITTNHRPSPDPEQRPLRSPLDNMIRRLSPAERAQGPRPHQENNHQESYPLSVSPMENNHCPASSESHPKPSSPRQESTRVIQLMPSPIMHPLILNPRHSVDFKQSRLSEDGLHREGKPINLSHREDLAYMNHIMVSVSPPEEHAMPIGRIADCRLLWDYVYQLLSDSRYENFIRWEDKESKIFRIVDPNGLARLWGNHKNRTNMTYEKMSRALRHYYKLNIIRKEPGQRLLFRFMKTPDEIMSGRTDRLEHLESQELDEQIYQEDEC

Row | Sequence | binding signal [1] | binding signal [2] | binding signal [3] | binding signal [4] | binding signal [5] | binding signal [6] | binding signal [7] | binding signal [8]
1 | TGCTGG | 1.2 fold enrichment (6-mer frequency, TF over GST control) | 1.22 fold enrichment (6-mer frequency, TF over GST control) | 1.07 fold enrichment (6-mer frequency, TF over GST control) | 1.15 fold enrichment (6-mer frequency, TF over GST control) | 1.13 fold enrichment (6-mer frequency, TF over GST control) | 1.07 fold enrichment (6-mer frequency, TF over GST control) | 1.11 fold enrichment (6-mer frequency, TF over GST control) | 1.06 fold enrichment (6-mer frequency, TF over GST control)
2 | AAATAA | 1.38 fold enrichment (6-mer frequency, TF over GST control) | 1.26 fold enrichment (6-mer frequency, TF over GST control) | 1.39 fold enrichment (6-mer frequency, TF over GST control) | 1.25 fold enrichment (6-mer frequency, TF over GST control) | 1.32 fold enrichment (6-mer frequency, TF over GST control) | 1.34 fold enrichment (6-mer frequency, TF over GST control) | 1.31 fold enrichment (6-mer frequency, TF over GST control) | 1.5 fold enrichment (6-mer frequency, TF over GST control)
3 | TATAAA | 1.25 fold enrichment (6-mer frequency, TF over GST control) | 1.15 fold enrichment (6-mer frequency, TF over GST control) | 1.27 fold enrichment (6-mer frequency, TF over GST control) | 1.21 fold enrichment (6-mer frequency, TF over GST control) | 1.12 fold enrichment (6-mer frequency, TF over GST control) | 1.24 fold enrichment (6-mer frequency, TF over GST control) | 1.24 fold enrichment (6-mer frequency, TF over GST control) | 1.21 fold enrichment (6-mer frequency, TF over GST control)
4 | GATGTA | 1.18 fold enrichment (6-mer frequency, TF over GST control) | 1.39 fold enrichment (6-mer frequency, TF over GST control) | 1.49 fold enrichment (6-mer frequency, TF over GST control) | 2 fold enrichment (6-mer frequency, TF over GST control) | 1.43 fold enrichment (6-mer frequency, TF over GST control) | 1.38 fold enrichment (6-mer frequency, TF over GST control) | 1.39 fold enrichment (6-mer frequency, TF over GST control) | 1.35 fold enrichment (6-mer frequency, TF over GST control)
5 | TCAAAC | 1.18 fold enrichment (6-mer frequency, TF over GST control) | 1.09 fold enrichment (6-mer frequency, TF over GST control) | 1.19 fold enrichment (6-mer frequency, TF over GST control) | 1.15 fold enrichment (6-mer frequency, TF over GST control) | 1.11 fold enrichment (6-mer frequency, TF over GST control) | 1.12 fold enrichment (6-mer frequency, TF over GST control) | 1.21 fold enrichment (6-mer frequency, TF over GST control) | 1.19 fold enrichment (6-mer frequency, TF over GST control)
6 | ATACGA | 1.17 fold enrichment (6-mer frequency, TF over GST control) | 1.1 fold enrichment (6-mer frequency, TF over GST control) | 1.17 fold enrichment (6-mer frequency, TF over GST control) | 1.18 fold enrichment (6-mer frequency, TF over GST control) | 1.11 fold enrichment (6-mer frequency, TF over GST control) | 1.17 fold enrichment (6-mer frequency, TF over GST control) | 1.11 fold enrichment (6-mer frequency, TF over GST control) | 1.08 fold enrichment (6-mer frequency, TF over GST control)
7 | TATTTG | 1.34 fold enrichment (6-mer frequency, TF over GST control) | 1.47 fold enrichment (6-mer frequency, TF over GST control) | 1.41 fold enrichment (6-mer frequency, TF over GST control) | 1.32 fold enrichment (6-mer frequency, TF over GST control) | 1.52 fold enrichment (6-mer frequency, TF over GST control) | 1.4 fold enrichment (6-mer frequency, TF over GST control) | 1.47 fold enrichment (6-mer frequency, TF over GST control) | 1.45 fold enrichment (6-mer frequency, TF over GST control)
8 | TGGCTC | 1.31 fold enrichment (6-mer frequency, TF over GST control) | 1.5 fold enrichment (6-mer frequency, TF over GST control) | 1.23 fold enrichment (6-mer frequency, TF over GST control) | 1.32 fold enrichment (6-mer frequency, TF over GST control) | 1.22 fold enrichment (6-mer frequency, TF over GST control) | 1.21 fold enrichment (6-mer frequency, TF over GST control) | 1.44 fold enrichment (6-mer frequency, TF over GST control) | 1.36 fold enrichment (6-mer frequency, TF over GST control)
9 | TCCAAG | 1.03 fold enrichment (6-mer frequency, TF over GST control) | 1.06 fold enrichment (6-mer frequency, TF over GST control) | 1.13 fold enrichment (6-mer frequency, TF over GST control) | 1.17 fold enrichment (6-mer frequency, TF over GST control) | 1.07 fold enrichment (6-mer frequency, TF over GST control) | 1.07 fold enrichment (6-mer frequency, TF over GST control) | 1.06 fold enrichment (6-mer frequency, TF over GST control) | 1.03 fold enrichment (6-mer frequency, TF over GST control)
